ALDH1A1 block: inhibitors of human aldehyde dehydrogenase 1A1 | P00352 | Purified ALDH1A1, NADH fluorescence, propionaldehyde substrate | Potency, µM (top dose mostly 75.3 µM), usual class: inhibitors | hit rate 7.3% among 220,000 | AID 1030
HPGD inh: HPGD (human) dehydrogenase inhibition; hit rate 4.3% among 150,000; AID 894; Potency, µM, actives largely listed as inhibitors; P15428; purified HPGD, NADH fluorescence kinetic, PGE2 substrate
Target sequence (P15428 whole entry, looked up): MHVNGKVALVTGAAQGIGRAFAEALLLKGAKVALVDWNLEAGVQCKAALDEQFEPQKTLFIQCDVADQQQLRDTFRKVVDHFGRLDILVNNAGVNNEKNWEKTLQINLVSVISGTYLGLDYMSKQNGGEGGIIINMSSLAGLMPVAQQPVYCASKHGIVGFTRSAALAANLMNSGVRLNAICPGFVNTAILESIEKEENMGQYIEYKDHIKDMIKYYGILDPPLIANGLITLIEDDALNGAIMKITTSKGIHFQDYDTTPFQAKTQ
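NADH formation kinetics: reaction with 30 uM PGE2 and 1 mM NAD+ (final), 20 nM enzyme, Tris-HCl pH 8 with Tween 20, after 15 min compound preincubation at room temperature. Fluorescence change, last versus first of five reads.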
IMPase inh: membrane-permeable compound that blocks inositol monophosphatase; P97697; CHO-M1 cells, IP1 accumulation, HTRF TR-FRET ratio; inhibition (IP1 accumulation), % at 46.1 µM; 120,000 tested, under 10 active; AID 901; active = well fitted curve in the direction sought with a large enough effect in the signal ratio, not every such curve was filed as active; inconclusive = small, poorly fitted or top-dose-only effect, or a change in a side signal; inactive = no such curve, though single readings can be large or run the other way; the % refers to the signal ratio;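 note: cells stimulated with carbachol in lithium chloride buffer; higher means more IMPase inhibition seen as more IP1 and lower FRET ratio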
Target sequence (P97697 whole entry, looked up): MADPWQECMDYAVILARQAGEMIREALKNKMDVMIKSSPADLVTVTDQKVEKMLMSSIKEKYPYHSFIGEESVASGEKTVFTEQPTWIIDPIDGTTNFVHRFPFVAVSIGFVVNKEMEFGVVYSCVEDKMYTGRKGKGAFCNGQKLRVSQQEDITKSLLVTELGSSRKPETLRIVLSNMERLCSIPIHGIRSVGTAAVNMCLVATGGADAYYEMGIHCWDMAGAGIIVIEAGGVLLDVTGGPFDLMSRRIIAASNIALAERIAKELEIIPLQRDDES
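Seeded CHO-M1 cells were dosed with compound at up to 46 uM, stimulated with carbachol for 30 min, then lysed in IP-One detection reagents. Higher IP1 lowers the TR-FRET signal.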
A number is an active result; - = inactive; ? = inconclusive; . = no result shown; [ ] = remark or other dose. In the library only some 9% were active in any assay of this set; here they are far more common. Unless noted, calls come from the whole dose curve; as a rule, active = well fitted inhibition curve with a large enough effect (not every such curve was filed as active); inconclusive = small, poorly fitted or top-dose-only effect, or another doubt; inactive = no such curve, though single readings can be large or run the other way.

SMILES | ALDH1A1 block | HPGD inh | IMPase inh
Cc1cccc([C@H]2[C@@H]3C=CC(C)C[C@@H]3C(=O)N2Cc2ccccc2)c1 (stereo not given in full) | ? | - | .
CCC(C(=O)OCC(=O)Nc1c(Cl)cccc1Cl)c1ccccc1 (stereo not given) | - | - | .
COCCNC(=O)C1(CC(C)C)C=CCN1C(C)=O (stereo not given) | - | - | .
N#C/C(=C\c1ccc([N+](=O)[O-])cc1)C(=O)Nc1ccccc1O | 17.8µM | - | .
CCOc1cc(/C=N/N=C2/NC(=O)C(CC(=O)O)S2)ccc1OS(=O)(=O)c1ccc(C)cc1 (stereo not given) | - | . | .
Cc1cccc(CSc2ncnc3ccccc23)c1 | - | . | .
O=C(Nc1ccccc1)OC1CCC2CC1CCC2OC(=O)Nc1ccccc1 (stereo not given) | - | - | .
N#Cc1cc(NCC2CCCO2)c([N+](=O)[O-])cc1C#N (stereo not given) | - | - | .
Cc1nn(-c2ccccc2)c(Cl)c1/C=N/NC(=O)C1COc2ccccc2O1 (stereo not given) | 2.8µM | - | .
Cc1ccc(C2(c3ccc(C)cc3)CC2C(=O)NCc2cccnc2)cc1 (stereo not given) | - | . | .
COc1ccccc1N1CCN(C(=O)c2cc(-c3ccco3)on2)CC1 | ? | - | -
Cc1ccc(-c2nn(-c3ccccc3)cc2CN(Cc2ccccc2)C(=O)c2ccco2)o1 | 11.2µM | - | -
O=C(c1noc2c1CCc1ccccc1-2)N1CCc2ccccc2C1 | ? | 16µM | -
COc1ccccc1Nc1nnc(SCC(=O)N2CC(=O)Nc3ccccc32)s1 | - | . | -
CCCCCC(=O)N1CCN(CCN=CC2=C(O)CC(c3ccc(OC)cc3)CC2=O)CC1 (stereo not given) | ? | - | -
Cc1cccc(SCc2noc(C(=O)NC(C)C)c2C(=O)O)c1 | - | - | -
CC(C)(C)NC(=O)C(c1ccccn1)N(C(=O)C1CSC(=O)C1)c1ccccc1F (stereo not given) | - | . | .
NC(=O)C(=O)NN=C1C2CC3CC(C2)CC1C3 | - | . | .
CC(C)[C@H](NS(=O)(=O)c1ccccc1)C(=O)OCC(=O)Nc1ccc2c(c1)OCO2 | - | - | .
CCOc1ccc(S(=O)(=O)Nc2ccccc2C(=O)N2CCCC2)cc1 | - | . | .
CON(C)S(=O)(=O)c1ccc2c(c1)N(Cc1ccc(C)cc1)C(=O)C1CCCN21 (stereo not given) | 10µM | . | .
COCCCN1C(=O)C(O)=C(C(=O)c2ccc(C)o2)C1c1cccc(Br)c1 (stereo not given) | - | - | ?
CC(C)n1nnnc1SCC(=O)N1CCN(C(=O)c2ccco2)CC1 | 25µM | - | -
COCc1cc(C)nc(SCC[N+](C)(C)CC(=O)Nc2ccccc2)c1C#N | - | . | .
COc1ccc(-c2csc(-c3cc4ccccc4oc3=N)n2)cc1 | ? | - | -
SMILES | ALDH1A1 block | HPGD inh | IMPase inh
NC(=O)COc1ccc(/C=N/NS(=O)(=O)c2ccccc2)cc1 | - | . | .
Cc1cc(C)c(C#N)c(OCC(=O)c2ccccc2)n1 | 6.3µM | 22µM | -
CCC(SC1=N/C(=C/c2ccccc2)C(=O)N1c1ccccc1)C(=O)Nc1cc(C)on1 (stereo not given) | 18µM | ? | -
CC(C)[C@H](N)c1nnc(SCC(=O)c2ccc(Cl)cc2)o1 | - | - | -
Cc1onc(-c2ccccc2Cl)c1C(=O)N[C@H]1C(=O)N2[C@H]1SC(C)(C)[C@H]2C(=O)O | - | - | -
O=C(O)c1ccc(N=C2SCC(=O)N2Cc2ccccc2)cc1 | 12.6µM | . | .
CC(=O)c1c(C)[nH]c(C(=O)OCc2ccccc2)c1C | - | - | .
CC1=CCC2(CO)COC(c3ccccc3O)C1C2 (stereo not given) | ? | - | -
CC(=O)NCCC(=O)Nc1ccc(F)cc1C | - | - | -
O=C(COc1ccccc1)N/N=C/c1ccc2c(c1)OCO2 | - | . | .
CN(C)CCCCl | - | - | .
CCOC(=O)N1CCN(C(=O)CSc2nc(CC)nc3c2c(=O)n(C)c(=O)n3C)CC1 | - | . | .
CC(C)c1nnc(NC(=O)C2CCCO2)s1 (stereo not given) | 3.8µM | . | .
O=C(COC(=O)COc1ccccc1)NCc1ccccc1 | - | . | .
CCn1c2ccccc2c2cc(/C=N/n3c(-c4cc(C)[nH]n4)n[nH]c3=S)ccc21 | 13µM | . | .
CC(=O)O[C@@H]1C[C@]2(C)[C@H](C[C@@H](O)[C@H]3[C@@]4(C)CC[C@@H](O)[C@@H](C)[C@@H]4CC[C@@]32C)/C1=C(\CCC=C(C)C)C(=O)O | . | . | -
COc1ccc(OCC(=O)c2c(O)c3ccccc3oc2=O)cc1 | ? | 22.4µM | -
CN(CCNC(=O)c1cn(C)c2ccc(S(=O)(=O)N3CCCC3)cc2c1=O)CCc1ccccc1 | 32µM | - | -
N#CCN1CCN(CCC(=O)Nc2ccc(OCc3ccccc3)cc2)CC1 | - | - | -
Cc1cccc(N/C(=N\S(=O)(=O)c2ccccc2)C(F)(F)F)c1 | - | - | -
CCSc1nnc(NC(=O)c2c(-c3ccccc3Cl)noc2C)s1 | 11.2µM | - | -
CCOC(=O)c1c(NC(=O)c2ccncc2)sc(C)c1C | 13µM | . | .
O=C(CCN1C(=O)c2ccccc2C1=O)N1CCCCCC1 | 20µM | 15.8µM | -
Cc1ccc(S(=O)(=O)NCc2ccccc2)cc1 | - | - | -
COC(=O)CCSCC(=O)N1N=C(c2ccc(OC)cc2)CC1c1cccc(OC)c1OC (stereo not given) | - | . | .
SMILES | ALDH1A1 block | HPGD inh | IMPase inh
Cc1ccc(-c2nc3nc(C)cc(N4CCN(c5cccc(C)c5)C(C)C4)n3n2)cc1 (stereo not given) | . | . | -
COc1ccc(S(=O)(=O)NCc2c(-c3ccccc3)noc2C)c(OC)c1 | 2.51µM | . | .
CCOc1ccccc1NC(=O)c1cc(SC)ccc1Cl | - | . | .
Cc1ccc(-c2nc3cnccn3c2Nc2ccc3c(c2)OCO3)cc1 | ? | - | -
O=C(C[N+]1(CC#Cc2ccccc2)CCCCC1)c1ccccc1 | 8.9µM | . | .
CC(C)Oc1ccc(C2C(C(=O)c3ccco3)=C(O)C(=O)N2Cc2cccnc2)cc1 (stereo not given) | - | - | ?
CCOC(=O)COc1ccccc1/C=C\[N+](=O)[O-] | 4.5µM | 16µM | -
NC(=O)c1cnn(-c2cc(Oc3ccccc3)ncn2)c1N | - | . | .

Screens deposited in PubChem by National Center for Advancing Translational Sciences (NCATS).
